Measured values: PubChem BioAssay AID1159580 (chemical genetic matrix, 2015)
Out of some 5,500 compounds screened, about 2,000 (36%) were called active. Not shown: some 18% with an inconclusive outcome. The list shows a part of the results. Values without a mark were called inactive. Rule as the data show it: active = normalized growth mostly below about 0.91 (no sharp cut-off); inconclusive = no clear call, values can overlap the other calls; inactive = mostly above about 0.92.

Assay: chemical genetic growth profiling, strain panel (AID 1159580);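 also: tested at 20 µM; growth read once vehicle control cultures reached saturation at 30 °C; 1 = growth at the plate median or of vehicle wells; lower values mean less growth of the strain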
Conditions: growth OD

Question: What does the source list for `COc1ccc(C2CC(=O)c3ccc(OC)cc3O2)cc1` (centres undefined)?
Answer: normalized growth (S. cerevisiae deletion strains, locus YKL068W, hits give low values): 0.97; normalized growth (S. cerevisiae deletion strains, locus YKL085W, strain MDH1 (second series), hits give low values): 0.982; normalized growth (S. cerevisiae deletion strains, locus YKL085W, strain MDH1, hits give low values): 0.982; normalized growth (S. cerevisiae deletion strains, locus YKL160W, strain elf1, hits give low values): 0.908; normalized growth (S. cerevisiae deletion strains, locus YKL190W, strain CNB1, hits give low values): 0.948; normalized growth (S. cerevisiae deletion strains, locus YKR001C, strain vps1, hits give low values): 0.876 (active); normalized growth (S. cerevisiae deletion strains, locus YKR026C, strain gcn3, hits give low values): 0.931; normalized growth (S. cerevisiae deletion strains, locus YKR091W, strain srl3, hits give low values): 0.968; normalized growth (S. cerevisiae deletion strains, locus YLL001W, strain dnm1, hits give low values): 0.938; normalized growth (S. cerevisiae deletion strains, locus YLL026W, hits give low values): 0.932; normalized growth (S. cerevisiae deletion strains, locus YLL041C, strain sdh2, hits give low values): 0.958; normalized growth (S. cerevisiae deletion strains, locus YLR027C, strain aat2, hits give low values): 0.93; normalized growth (S. cerevisiae deletion strains, locus YLR039C, strain RIC1, hits give low values): 0.811; normalized growth (S. cerevisiae deletion strains, locus YLR058C, strain SHM2, hits give low values): 0.901; normalized growth (S. cerevisiae deletion strains, locus YLR102C, strain apc9, hits give low values): 0.951; normalized growth (S. cerevisiae deletion strains, locus YLR113W, strain HOG1, hits give low values): 0.851 (active); normalized growth (S. cerevisiae deletion strains, locus YLR221C, strain rsa3, hits give low values): 0.899 (active); normalized growth (S. cerevisiae deletion strains, locus YLR258W, strain gsy2, hits give low values): 0.91 (active); normalized growth (S. cerevisiae deletion strains, locus YLR262C, strain YPT6 (second series), hits give low values): 0.912; normalized growth (S. cerevisiae deletion strains, locus YLR262C, strain YPT6, hits give low values): 0.872; normalized growth (S. cerevisiae deletion strains, locus YLR268W, strain sec22, hits give low values): 0.832 (active); normalized growth (S. cerevisiae deletion strains, locus YLR320W, strain mms22, hits give low values): 0.742 (active); normalized growth (S. cerevisiae deletion strains, locus YLR330W, strain CHS5, hits give low values): 0.844 (active); normalized growth (S. cerevisiae deletion strains, locus YLR342W, strain FKS1 (second series), hits give low values): 0.705 (active); normalized growth (S. cerevisiae deletion strains, locus YLR342W, strain FKS1, hits give low values): 0.936; normalized growth (S. cerevisiae deletion strains, locus YLR357W, strain rsc2, hits give low values): 0.902; normalized growth (S. cerevisiae deletion strains, locus YLR370C, strain arc18, hits give low values): 0.947; normalized growth (S. cerevisiae deletion strains, locus YLR371W, strain rom2, hits give low values): 0.938; normalized growth (S. cerevisiae deletion strains, locus YLR384C, strain iki3, hits give low values): 0.952; normalized growth (S. cerevisiae deletion strains, locus YLR418C, strain cdc73, hits give low values): 0.66 (active); normalized growth (S. cerevisiae deletion strains, locus YML016C, strain PPZ1, hits give low values): 0.959; normalized growth (S. cerevisiae deletion strains, locus YML032C, strain rad52, hits give low values): 0.889 (active); normalized growth (S. cerevisiae deletion strains, locus YML120C, strain ndi1, hits give low values): 0.869 (active); normalized growth (S. cerevisiae deletion strains, locus YML124C, strain tub3, hits give low values): 0.952; normalized growth (S. cerevisiae deletion strains, locus YMR058W, strain fet3, hits give low values): 0.932; normalized growth (S. cerevisiae deletion strains, locus YMR078C, strain ctf18, hits give low values): 0.93; normalized growth (S. cerevisiae deletion strains, locus YMR125W, strain sto1, hits give low values): 0.967; normalized growth (S. cerevisiae deletion strains, locus YMR129W, hits give low values): 0.956; normalized growth (S. cerevisiae deletion strains, locus YMR205C, strain PFK2, hits give low values): 0.842 (active); normalized growth (S. cerevisiae deletion strains, locus YMR223W, strain ubp8, hits give low values): 0.92; normalized growth (S. cerevisiae deletion strains, locus YMR231W, strain pep5, hits give low values): 0.993; normalized growth (S. cerevisiae deletion strains, locus YMR263W, strain SAP30, hits give low values): 0.869 (active); normalized growth (S. cerevisiae deletion strains, locus YMR307W, strain GAS1, hits give low values): 0.649; normalized growth (S. cerevisiae deletion strains, locus YNL067W, strain RPL9B, hits give low values): 0.87; normalized growth (S. cerevisiae deletion strains, locus YNL071W, strain lat1, hits give low values): 0.727 (active); normalized growth (S. cerevisiae deletion strains, locus YNL128W, strain TEP1, hits give low values): 0.9; normalized growth (S. cerevisiae deletion strains, locus YNL153C, strain GIM3, hits give low values): 0.847 (active); normalized growth (S. cerevisiae deletion strains, locus YNL183C, strain NPR1, hits give low values): 0.802 (active); normalized growth (S. cerevisiae deletion strains, locus YNL209W, strain ssb2, hits give low values): 0.965; normalized growth (S. cerevisiae deletion strains, locus YNL233W, strain BNI4, hits give low values): 0.804 (active); normalized growth (S. cerevisiae deletion strains, locus YNL248C, strain rpa49, hits give low values): 0.921; normalized growth (S. cerevisiae deletion strains, locus YNL250W, strain rad50, hits give low values): 0.939; normalized growth (S. cerevisiae deletion strains, locus YNL271C, strain bni1, hits give low values): 0.937; normalized growth (S. cerevisiae deletion strains, locus YNL298W, strain CLA4, hits give low values): 0.934; normalized growth (S. cerevisiae deletion strains, locus YNL307C, strain MCK1, hits give low values): 0.668 (active); normalized growth (S. cerevisiae deletion strains, locus YNL322C, strain KRE1 (second series), hits give low values): 0.969; normalized growth (S. cerevisiae deletion strains, locus YNR049C, strain mso1, hits give low values): 0.97; normalized growth (S. cerevisiae deletion strains, locus YNR052C, strain pop2, hits give low values): 0.944; normalized growth (S. cerevisiae deletion strains, locus YOL006C, strain TOP1, hits give low values): 0.394 (active); normalized growth (S. cerevisiae deletion strains, locus YOL012C, strain htz1): 0.489; normalized growth (S. cerevisiae deletion strains, locus YOL147C, strain pex11, hits give low values): 0.94; normalized growth (S. cerevisiae deletion strains, locus YOR001W, strain rrp6, hits give low values): 0.917; normalized growth (S. cerevisiae deletion strains, locus YOR061W, strain CKA2, hits give low values): 0.955; normalized growth (S. cerevisiae deletion strains, locus YOR069W, strain VPS5, hits give low values): 0.979; normalized growth (S. cerevisiae deletion strains, locus YOR070C, strain gyp1, hits give low values): 0.934; normalized growth (S. cerevisiae deletion strains, locus YOR080W, strain dia2, hits give low values): 0.957; normalized growth (S. cerevisiae deletion strains, locus YOR083W, strain WHI5, hits give low values): 0.865 (active); normalized growth (S. cerevisiae deletion strains, locus YOR106W, strain vam3, hits give low values): 0.887; normalized growth (S. cerevisiae deletion strains, locus YOR136W, strain idh2, hits give low values): 0.954; normalized growth (S. cerevisiae deletion strains, locus YOR144C, strain elg1, hits give low values): 0.938; normalized growth (S. cerevisiae deletion strains, locus YOR184W, strain ser1, hits give low values): 0.799 (active); normalized growth (S. cerevisiae deletion strains, locus YOR231W, strain MKK1, hits give low values): 0.881; normalized growth (S. cerevisiae deletion strains, locus YOR265W, strain rbl2, hits give low values): 0.952; normalized growth (S. cerevisiae deletion strains, locus YOR270C, strain vph1, hits give low values): 0.675 (active); normalized growth (S. cerevisiae deletion strains, locus YOR290C, strain snf2, hits give low values): 0.822 (active); normalized growth (S. cerevisiae deletion strains, locus YOR316C, strain cot1, hits give low values): 0.939; normalized growth (S. cerevisiae deletion strains, locus YPL051W, strain arl3, hits give low values): 0.887 (active); normalized growth (S. cerevisiae deletion strains, locus YPL055C, strain LGE1, hits give low values): 0.754 (active); normalized growth (S. cerevisiae deletion strains, locus YPL078C, strain atp4, hits give low values): 0.888 (active); normalized growth (S. cerevisiae deletion strains, locus YPL106C, strain sse1, hits give low values): 0.856; normalized growth (S. cerevisiae deletion strains, locus YPL240C, strain hsp82, hits give low values): 0.951; normalized growth (S. cerevisiae deletion strains, locus YPL241C, strain CIN2, hits give low values): 0.985; normalized growth (S. cerevisiae deletion strains, locus YPL256C, strain CLN2, hits give low values): 0.882; normalized growth (S. cerevisiae deletion strains, locus YPR119W, strain clb2, hits give low values): 0.969; normalized growth (S. cerevisiae deletion strains, locus YPR141C, strain kar3, hits give low values): 0.975; normalized growth (S. cerevisiae deletion strains, locus YPR163C, strain tif3, hits give low values): 0.797 (active); normalized growth (S. cerevisiae deletion strains, locus YPR167C, strain met16, hits give low values): 0.889 (active); normalized growth (S. cerevisiae deletion strains, strain wtn01, hits give low values): 0.887 (active); normalized growth (S. cerevisiae strains, strain wild type, hits give low values): 0.89 (active)
